Shiga toxin inh = inhibitors of Shiga toxin in Vero cells | Vero cells, Shiga toxin protein synthesis inhibition reporter | inhibition, % at 38.7 µM | actives 9.2% (n = 290,000) | AID 2315; in the data active = inhibition mostly above about 28%, no sharp cut-off; inactive = mostly below about 43%; also: 0% is about no effect
FMDV antiviral = blocks foot and mouth disease virus; actives 1.2% (n = 410,000); AID 1159524; Potency, µM (top dose mostly 57.9 µM), for the others: at the highest dose activity change, negative = inhibition, most hits filed as inhibitors; FMDV antiviral cell-based qHTS; calls by dose curve; tested in HEK293T cells; also: read-out not given here; potency is read from the fitted curve at half-maximal effect; % is scaled to controls: 0 for no effect and ±100 for the full control effect; nearly all actives have a fitted effect of over 45% in size
Lassa entry inh = Lassa virus entry inhibition; Lassa virus pseudotype entry inhibition, cell reporter; Potency, µM (series often up to 37.9 µM), without a hit: at the top dose activity change, negative = inhibition, hits mostly inhibitors; actives 1.2% (n = 300,000); calls by dose curve; tested in HEK293 cells; also: potency is read from the fitted curve at half-maximal effect; % is scaled to controls: 0 for no effect and ±100 for the full control effect; nearly all actives have a fitted effect of over 50% in size
HCV inh = blocks hepatitis C virus. actives 3.4% (n = 340,000). Huh7.5.1 HCVcc-Cre infection, luciferase reporter, 44 h. Potency, µM (highest dose often 41.8 µM), for inactives: at the top dose activity change, negative = inhibition, hits mostly inhibitors; active = well fitted inhibition curve with a large enough effect; inconclusive = small, poorly fitted or top-dose-only effect, or another doubt; inactive = no such curve, though single readings can be large or run the other way; also: potency is read from the fitted curve at half-maximal effect; % is scaled to controls: 0 for no effect and ±100 for the full control effect
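Infectious HCV cell culture screen: compound-treated cells (1,000/well, pre-plated 4 h) are infected with HCVcc-Cre at roughly 0.5 moi and grown 44 h. Infection is quantified by luciferase signal after 15 min substrate incubation at room temperature.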
MARV entry inh = blocks Marburg virus binding to or entry into cells. Potency, µM (doses to about 37.8 µM), for inactives: top-dose activity change, negative = inhibition, usual class: inhibitors. actives 1.8% (n = 300,000). Marburg virus pseudotyped entry inhibition, cell reporter. AID 540276; calls by dose curve; tested in HEK293 cells; also: potency is read from the fitted curve at half-maximal effect; % is scaled to controls: 0 for no effect and ±100 for the full control effect
Cycloheximide cs = counter-screen hit for Shiga toxin inhibitors, cycloheximide; cell reporter, cycloheximide protein synthesis inhibition counterscreen; max response, %; actives 12% (n = 300,000); AID 2314; in the data active = max response mostly above about 13%, no sharp cut-off; inactive = mostly below about 14%; also: read at 38.3 µM for the half of the compounds with a filed dose; 0% is about no effect
Starred values were filed as active, the others as inactive; i = inactive; ? = inconclusive; · = not tested or not shown; + = active, no number; [ ] = another dose, or the depositor's remark. Sampled rows, rich in hits. Any-hit rate of the full collection: about 13%.

SMILES	Shiga toxin inh	FMDV antiviral	Lassa entry inh	HCV inh	MARV entry inh	Cycloheximide cs
OCCNCCSc1ccc(Cl)cc1	-4.7	5.8%	·	0.0%	·	-3.0
COc1ccc(-c2oc(NC(=O)c3ccc(C)cc3)c(C#N)c2-c2ccc(OC)cc2)cc1	-8.2	2.3%	-24.2%	-26.5%	?	13.1
Cc1nc(CCNC(=O)c2ccccc2)cs1	17.2	30.0%	24.0%	8.1%	3.6%	17.5*
COc1cccc(S(=O)(=O)NCc2ccc(C(=O)Nc3cccc(Cl)c3)cc2)c1	-9.8	25.1µM*	?	10µM*	?	-2.7
Cc1cccc(OCCOCCSc2ncccn2)c1	40.7	29.6%	?	21.4%	?	10.4*
O=C(NCCn1c(-c2ccncc2)nc2ccccc21)[C@H]1CCCN1c1nc(CN2CCCCC2)cs1	-3.6	0.0%	·	14.3%	·	1.4
COc1ccc(NC(=O)c2nn(C)c(=O)c3ccccc23)cc1S(=O)(=O)Nc1ccccc1Cl	-15.0	85.8%	·	12.6µM*	·	1.3
CCc1ccc(C2=NN(C(=O)OC)C(O)(C(F)(F)F)C2)cc1 (centres undefined)	61.7*	·	?	-1.9%	?	37.0*
C=CCNc1ncnc2c1cnn2-c1cccc(C)c1	+	15.3%	·	?	5.8%	34.3*
CCc1ccc(C(C(=O)NC2CCCCC2)N(C(=O)c2ccccn2)c2cccnc2)cc1 (centres undefined)	-18.7	·	·	·	·	-2.0
COc1ccc(N2CCN(Cc3nc4c(c(=O)n(C)c(=O)n4C)n3CC(C)=O)CC2)cc1	6.4	?	1.0%	-13.5%	-22.6%	1.1
COc1ccc(/C=C2\SC(=S)N(CCC(=O)NCCCn3ccnc3)C2=O)cc1	15.9	38.9%	·	12.8%	·	17.9*
C/C(=N\O)C(=O)Nc1ccccc1	-5.2	10.3%	·	18.4%	·	2.0
NC(=O)CSc1nnnn1-c1cccc(Cl)c1	-8.4	-18.3%	4.2%	32.8%	15.0%	-3.8
COc1ccc(N2C(=O)CC(SCCc3nc4ccccc4[nH]3)C2=O)cc1 (centres undefined)	-19.3	-19.3%	-26.7%[14.3 µM]	·	-0.3%	-3.4
C/C(=N\NC(=O)c1ccn(C)n1)c1ccc(NC(=O)C2CCC2)cc1	55.7*	?	·	2.9%	·	27.3*
COc1ccc(CCNC(=O)c2ccc3c(c2)N(Cc2ccccc2)CCS3)cc1OC	3.9	?	?	10µM*	?	-3.0
CN(c1ccc(C(=O)Nc2cccc(O)c2)cc1)S(=O)(=O)c1ccccc1	21.3	-23.3%	-25.2%	?	?	18.6*
Cc1ccc(CN2CC(N3CCN(c4ccccn4)CC3)CS2(=O)=O)cc1 (centres undefined)	·	-18.2%	-3.5%[46.1 µM]	·	·	·
CCOc1ccc(/C(O)=C2/C(=O)C(=O)N(CCOCCO)C2c2ccccc2)cc1 (centres undefined)	21.2	8.5%	10.5%	-0.8%	-4.5%	18.1*
CCCCc1nc2cc(C(=O)N(C)C(C)c3ccccn3)ccc2o1 (centres undefined)	30.3*	69.5%	·	3.5%	·	23.3*
COc1cccc(OCc2cc(C(=O)N(C)CCC3CCCCO3)no2)c1 (centres undefined)	152.0*	6.9%	-26.0%	-24.0%	12.1%	75.4*
N/C(=N\OC(=O)c1cccc(Br)c1)c1ccccc1	59.4*	16.3%	6.3%	11.2µM*	?	26.6*
CCCCCCOc1ccc(CN2CCN(CC)CC2)cc1	140.0*	-6.3%	?	?	?	54.6*
Cc1[nH]n(C(N)=S)c(=O)c1C(c1ccccc1)C(C#N)C#N (centres undefined)	11.8	?	-18.6%	3.0%	-20.6%	-0.9
SMILES	Shiga toxin inh	FMDV antiviral	Lassa entry inh	HCV inh	MARV entry inh	Cycloheximide cs
COc1ccc(S(=O)(=O)N2CCCCCC2)cc1NC(=O)CN(C)Cc1ccc2c(c1)OCO2	·	-14.6%	·	11.2µM*	·	·
COc1ccc(-c2ccc(SCc3cccnc3)nn2)cc1OC	38.6	-15.4%	·	?	·	19.1*
C=CCNc1nnc(-c2ccncc2)s1	13.4	20.1%	-3.0%	11.2%	3.6%	1.3
COc1ccc2cc3cc(C(=O)NCc4ccccn4)oc3nc2c1	38.3	4.4%	-13.4%	3.4%	-11.5%	11.4
Cc1ccc(C(=O)O/N=C(\N)c2cccnc2)cc1[N+](=O)[O-]	18.4*	35.9%	?	17.1%	6.4%	77.7*
O=C(N/N=C/c1ccc2c(c1)OCO2)c1ccc2c(c1)OCO2	71.7*	8.9%	-13.1%[46.1 µM]	-8.9%	?	42.0*
CCOCc1nnc(NC(=O)c2ccc(OC)cc2)s1	48.1*	0.0%	0.0%	5.8%	-0.5%	22.5*
Cc1ccc2c(c1)c(C)c(C)n2CC(O)Cn1nc(C)cc1C (centres undefined)	2.6	5.0%	-0.1%	-16.6%	-5.0%	-1.0
O=C(Nc1nc2c(s1)C(=O)CCC2)c1ccccc1	48.3	-40.0%	?	14.4%	?	42.9*
CC(=O)Nc1cccc(NC(=O)CSc2ncc(-c3ccc(Cl)cc3)n2Cc2ccco2)c1	-5.6	14.1µM*	?	10µM*	?	2.2
O=C(O)CSc1ccc2ccccc2n1	-4.1	-3.6%	-12.5%	-2.6%	?	-1.0
O=C(O)c1cccc2c1C(=O)c1cccc3snc-2c13	-2.9	53.2%	8.6%	10.2%	10.6%	0.4
CCOC(=O)c1cc2c(=O)n3ccccc3nc2n(CC2CCCO2)c1=NC(=O)c1cccc(C(F)(F)F)c1 (centres undefined)	·	8.5%	-7.5%[46.1 µM]	·	18.8%[46.1 µM]	·
CC(C)(C)c1ccc(NC(=O)C(=O)C2C(=O)Nc3ccccc32)cc1 (centres undefined)	48.6*	43.6%	·	0.7%	·	32.3*
Cc1nc2ccccc2nc1OCc1cccc([N+](=O)[O-])c1	-6.2	-4.2%	-11.0%[46.1 µM]	-9.0%	-19.8%[46.1 µM]	-3.8
CC1(C)CC(=O)c2c(O)cc(OCc3ccc([N+](=O)[O-])cc3)cc2O1	39.6	12.7%	?	7.2%	29.3%	19.5
CCN1CCC(=NNC(=O)c2ccco2)CC1	52.6*	-5.1%	26.4%	6.3%	?	55.6*
O=C(Cn1cnc2c(cnn2-c2ccc(Cl)cc2)c1=O)NC1CCCCC1	-8.4	-23.7%	·	12.4%	·	-3.8
CCCCOc1ccc(S(=O)(=O)Nc2ccc(-c3ccc(N4CCC(C)CC4)nn3)cc2)cc1	·	10.5%	14.5%[46.1 µM]	·	·	·
FC(F)(F)c1cnc2c(-c3ccccc3)n[nH]c2c1	83.0*	55.0%	-31.1%	-28.2%	?	29.0*
CC(C)C[C@H]1CN=C(N(C)C)N1CC1CCCCCC1	·	-22.6%	·	-1.7%	·	·
CC1CCCC(C)N1C(=O)CSc1nnc(C2CCCCC2)o1 (centres undefined)	92.5*	38.5%	-11.7%	-14.8%	-9.9%	46.0*
COc1ccc(-c2nnc(SCC(=O)c3ccc(C)o3)o2)cc1	33.3	-8.8%	?	?	?	12.6*
Cc1cccc(-n2ncc3c2CCCC3NC(=O)CCc2ccncc2)c1C (centres undefined)	-5.3	?	·	?	·	-4.4
COc1ccccc1Cc1nc(-c2ccncc2)no1	20.7	9.4%	·	?	·	20.2*

High-throughput results deposited in PubChem BioAssay by National Center for Advancing Translational Sciences (NCATS).
